Source: ChEMBL document CHEMBL4513146, “CO-ADD screening of Karazin Kharkiv National University (Ukraine) compounds”
Entries with a potency or affinity are not part of this list.

tested on: Cryptococcus neoformans; conditions: Concentration 32 ug.mL-1; ASSAY_TEST Inhibition of Fungal Growth; detection method Resazurin; Absorption (OD600-OD570); plate type 384well; NBS; CORNING #3640

SMILES	Inhibition [%]
CCOc1ccc(-n2ccn3c(SCC(=O)Nc4cccc(CC)c4)nnc3c2=O)cc1	-9.18
O=C(Cn1nc2c(Sc3ccccc3)nccn2c1=O)Nc1cccc(Cl)c1F	-9.38
O=C(Cn1nc2c3c4c(sc3ncn2c1=O)CCCC4)NCc1ccc(F)cc1	-14.13
O=C(Cn1nc2c(Oc3ccccc3)nccn2c1=O)Nc1ccc(F)cc1F	-7.74
CCCn1c(=O)c2sccc2n2c(=O)n(Cc3ccc(Cl)cc3)nc12	-22.99
Cc1ccc(Oc2nccn3c(=O)n(CC(=O)Nc4ccc(Br)cc4F)nc23)cc1	-6.11
Cc1ccc(C)c(NC(=O)Cn2nc3ccc(-c4ccc(C)c(C)c4)nn3c2=O)c1	-3.49
COc1ccc(-c2cc3c4nnc(SCC(=O)Nc5ccc(C#N)cc5)n4ccn3n2)cc1	-17.71
Cc1ccc(NC(=O)CSc2nc3ccccc3n3cnnc23)c(C)c1	-16.93
CCOc1ccc(C(=O)CSc2nnc3c(=O)n(-c4ccc(C)c(C)c4)ccn23)cc1	-7.55
O=C(Cn1nc2ccc(SC3CCCCC3)nn2c1=O)NCc1ccc(Cl)cc1	-20.43
Cc1cc(C)c(NC(=O)Cn2nc3c4c5c(sc4ncn3c2=O)CCCC5)c(C)c1	-18.32
CCc1nnc2c(SCC(=O)Nc3ccc(C)cc3Cl)nc3ccccc3n12	-8.66
Cc1ccc(-n2ccn3c(=O)n(Cc4ccccc4Cl)nc3c2=O)cc1C	-10.75
COc1cccc(-n2ccn3c(SCC(=O)c4ccc(Br)cc4)nnc3c2=O)c1	-5.95
